The values that follow come from PubChem BioAssay (EPA / NIEHS).

Each structure is given as a SMILES string. Where “and” joins values, the source holds several entries; their conditions need not be identical. Equal entries are not always repeated. Results filed as inconclusive are left out. A structure can be active in one record and inactive in another. Calls of active or inactive are those of the source. The calls were made as follows: active = hit-call score of the fitted dose curve at least 0.9, where 1 is the maximum; inconclusive = response in the unintended direction; inactive = score below 0.9.

A short description of experiment [1]: ATG_XTT_Cytotoxicity: Cytotoxicity Assessment in the Attagene TRANS-FACTORIAL HepG2 Assay (AID 2283584).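 As to AC50: cells exposed to compound for 24 h before reading; active means loss of viability signal versus DMSO baseline.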 The essentials: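 Viability endpoint from XTT after 24 h chemical exposure of reporter-transfected human HepG2 liver cells; signal loss fitted relative to DMSO negative control.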
Experiment [2] can be described thus: TOX21_p53_BLA_p2_viability: Viability Assessment in the Tox21 HCT-116 p53 Agonism Beta-lactamase Assay, Phase 2 (AID 2283591).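 Also: compound exposure lasted 16 h at 37 °C; actives lower the ATP signal meaning cytotoxicity.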 The procedure, abridged:
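HCT116 p53-bla cells, 4000/well, dosed after 5 h plating (217-fold dilution of DMSO stocks) and incubated 16 h at 37C. Viability taken as cellular ATP by CellTiter-Glo luminescence after 30 min RT; signal loss marks cytotoxicity.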

Experiment [3] has as its target Cellular tumor antigen p53 (Homo sapiens) (UniProt P04637). Kind of experiment: TOX21_p53_BLA_p3_ratio: Tox21 HCT-116 p53 Agonism Beta-lactamase Assay, Ratio, Phase 3 (AID 2283596). The essentials: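 HCT116 p53-bla cells (4000/well) given compound in DMSO (217-fold dilution) after 5 h, incubated 16 h at 37C. CCF4-AM substrate 2 h at room temperature; 460/530 nm emission ratio, gain fitted against DMSO.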

For experiment [4] the target is unchanged. Put plainly: TOX21_p53_BLA_p5_ratio: Tox21 HCT-116 p53 Agonism Beta-lactamase Assay, Ratio, Phase 5 (AID 2283599). The procedure, abridged: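 HCT-116 p53-bla cells (4000/well) plated 5 h, dosed with compound (217-fold DMSO dilution) for 16 h at 37 C; CCF4-AM substrate 2 h at room temperature. Activity is the 460/530 nm emission ratio (405 nm excitation), fitted in gain-of-signal direction versus DMSO.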

Experiment [5] can be described thus: TOX21_p53_BLA_p5_viability: Viability Assessment in the Tox21 HCT-116 p53 Agonism Beta-lactamase Assay, Phase 5 (AID 2283600). The essentials:
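After the 460/530 nm beta-lactamase measurement, the wells received an ATP-detection luciferase reagent; signal was read 30 min later at RT. Compound treatment lasted 16 h on cells pre-incubated 5 h post-seeding.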

Experiment [6] deals with Cellular tumor antigen p53 (Homo sapiens) (UniProt P04637). Kind of experiment: TOX21_p53_BLA_p2_ratio: Tox21 HCT-116 p53 Agonism Beta-lactamase Assay, Ratio, Phase 2 (AID 2283592). The essentials: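 Gain-of-signal p53 agonism was scored from the beta-lactamase FRET ratio (460/530 nm, 405 nm excitation) in HCT116 cells treated 16 h at 37C, 5% CO2, with DMSO serving as negative control and baseline.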

A short description of experiment [7]: TOX21_p53_BLA_p4_viability: Viability Assessment in the Tox21 HCT-116 p53 Agonism Beta-lactamase Assay, Phase 4 (AID 2283597).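 Also: hits lower the luminescence signal meaning cytotoxicity.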 The procedure, abridged: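 Following a 16 h exposure at 37C, the treated HCT116 wells were first read for the FRET ratio. They were then lysed with CellTiter-Glo, and ATP luminescence was recorded after 30 min at room temperature.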

Experiment [8] in a line: TOX21_p53_BLA_p3_viability: Viability Assessment in the Tox21 HCT-116 p53 Agonism Beta-lactamase Assay, Phase 3 (AID 2283593).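 Also: cells exposed to compound for 16 h before reading.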 The essentials: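 HCT116 cells, 4000/well, dosed 5 h after plating by pin transfer (217-fold dilution from DMSO stock) and incubated 16 h at 37C, 5% CO2. Viability read as ATP luminescence with CellTiter-Glo after 30 min at room temperature.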

Cellular tumor antigen p53 (Homo sapiens), sequence (P04637 whole entry, looked up): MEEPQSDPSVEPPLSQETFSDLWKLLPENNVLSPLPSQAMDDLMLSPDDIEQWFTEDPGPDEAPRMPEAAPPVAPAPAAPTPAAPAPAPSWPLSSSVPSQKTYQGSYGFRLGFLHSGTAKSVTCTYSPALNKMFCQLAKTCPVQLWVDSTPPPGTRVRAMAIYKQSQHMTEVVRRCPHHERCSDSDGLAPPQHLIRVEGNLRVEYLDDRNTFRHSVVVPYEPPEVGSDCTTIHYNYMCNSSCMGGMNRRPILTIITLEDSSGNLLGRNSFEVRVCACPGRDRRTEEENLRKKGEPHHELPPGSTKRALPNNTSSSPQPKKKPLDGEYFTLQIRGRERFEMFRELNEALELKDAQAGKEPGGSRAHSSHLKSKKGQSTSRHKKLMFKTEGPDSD

Regarding `COC(=O)CC(C(C)=O)C(=O)OC` (stereo not drawn), the molecule was classed as inactive in experiment [1], in experiment [2], in experiment [3], in experiment [4] and in experiment [5].
In the case of `CCCCCC(C)OC(=O)COc1ccc(Cl)c2cccnc12` (stereo not drawn), the call in experiment [1], in experiment [6], in experiment [3], in experiment [7], in experiment [4] and in experiment [5] was inactive.
As usually defined, the AC50 is the concentration at which the activity in the assay is half-maximal. For `O=C(Nc1ccc(Cl)c(Cl)c1)c1cc(Cl)cc(Cl)c1O`, the AC50 in experiment [1] was 43.1 µM (active); in experiment [6], 0.354 µM (active); in experiment [8], 989 nM (active); in experiment [3], 0.434 µM (active); in experiment [7], 0.671 µM (active); in experiment [4] it was 1.45 µM (active). For the same molecule, the call in experiment [5] was inactive.
In the case of `O=C(O)C(=O)O`, the result in experiment [1], in experiment [6], in experiment [3] and in experiment [4] was inactive.
For `CC1=CC(=O)c2ccccc2C1=O`, the result in experiment [1], in experiment [7], in experiment [4] and in experiment [5] was inactive. In addition, the concentration at half-maximal activity (AC50) in experiment [8] was 35.7 µM (active) and 36.7 µM (active); in experiment [3], 29.7 µM (active) and 41.4 µM (active); in experiment [7], 72.7 µM (active); in experiment [4], 40.7 µM (active); in experiment [5], 37.9 µM (active).
On to `CCOC(=O)CN[C@@H](C(=O)N1CC[C@H]1C(=O)NCc1ccc(/C(N)=N/O)cc1)C1CCCCC1`, for which the molecule was called inactive in experiment [1], in experiment [6], in experiment [3], in experiment [7] and in experiment [5].
Regarding `CCCCCCCCCCCCCC[n+]1ccccc1`, the AC50 in experiment [1] was 28.3 µM (active); in experiment [3], 14.1 µM (active); in experiment [7] it was 13.3 µM (active). In addition, the result in experiment [2], in experiment [4] and in experiment [5] was inactive.
`NNc1nc(-c2ccc([N+](=O)[O-])cc2)cs1`: the molecule was classed as inactive in experiment [1] and in experiment [5]. The concentration at half-maximal activity (AC50) in experiment [6] was 40.1 µM (active); in experiment [3], 55.7 µM (active); in experiment [7], 46.1 µM (active); in experiment [4] it was 39.6 µM (active).
Consider `CCCCCCOC(=O)c1ccc(O)cc1`, for which the AC50 was 149 µM (active) in experiment [1]; 86 µM (active) in experiment [3]; 43.2 µM (active) and 64.2 µM (active) in experiment [7]; 70.6 µM (active) and 76.8 µM (active) in experiment [4]. In addition, the result in experiment [2], in experiment [3] and in experiment [5] was inactive.
For `CCCCCCCCCCCC(=O)NCCCN(C)C`, the result in experiment [1] was inactive. Further, the AC50 in experiment [2] is 44.2 µM (active); in experiment [3], 87.2 µM (active); in experiment [7] it was 29 µM (active); in experiment [4], 86 µM (active); in experiment [5], 65.7 µM (active).
As to `CN(C)c1ccc(C(=C2C=CC(=[N+](C)C)C=C2)c2ccccc2)cc1`, the AC50 in experiment [1] is 10.1 µM (active) and 7.71 µM (active); in experiment [6], 9.06 µM (active) and 39.7 µM (active); in experiment [8] it was 1150 nM (active); in experiment [3], 15.1 µM (active); in experiment [7], 1.36 µM (active) and 23 µM (active); in experiment [4] it was 19.2 µM (active). Further, the result in experiment [8], in experiment [3], in experiment [4] and in experiment [5] was inactive.
Take `O=C(Nc1cccc([N+](=O)[O-])c1)c1cc2ccccc2cc1O`: the molecule was classed as inactive in experiment [1], in experiment [2] and in experiment [5]. For the same molecule, the AC50 in experiment [3] is 1.1 µM (active); in experiment [7], 16.6 µM (active); in experiment [4], 4.65 µM (active).
On to `CCC(C)c1nccnc1OC` (stereo not drawn), for which the outcome in experiment [1] and in experiment [6] was inactive.
For the molecule `c1ccc(CNc2ncnc3c2ncn3C2CCCCO2)cc1` (stereo not drawn), the outcome in experiment [1], in experiment [2], in experiment [8], in experiment [7] and in experiment [5] was inactive.
Consider `CC(=O)CC(C)C`, for which the molecule was classed as inactive in experiment [1], in experiment [2], in experiment [6], in experiment [3], in experiment [7] and in experiment [4]. Moreover, in experiment [5], the result was inactive.
Take `NCCN`: the molecule was called inactive in experiment [1], in experiment [6], in experiment [3], in experiment [4] and in experiment [5].
For the molecule `Cc1cc(Cc2cc(C)cc(C(C)(C)C)c2O)c(O)c(C(C)(C)C)c1`, the AC50 was 74.7 µM (active) in experiment [1]; 27.1 µM (active) and 46 µM (active) in experiment [6]; 19.1 µM (active) and 20.2 µM (active) in experiment [8]; 44.8 µM (active) and 57.1 µM (active) in experiment [3]; 12 µM (active) and 19.2 µM (active) in experiment [7]; 33.6 µM (active) and 41.4 µM (active) in experiment [4]. The AC50 in experiment [5] is 17.7 µM (active) and 16.7 µM (active).
With `O=C1c2ccccc2C(=O)c2c(O)c(O)cc(O)c21`, the molecule was called inactive in experiment [1], in experiment [3], in experiment [7], in experiment [4] and in experiment [5]. The AC50 in experiment [6] is 42.8 µM (active).
For `COc1ccccc1NC(=O)c1cc2ccccc2cc1O`, the call in experiment [1], in experiment [2], in experiment [8], in experiment [3], in experiment [7] and in experiment [4] was inactive. Moreover, the result in experiment [5] was inactive. Besides, the AC50 in experiment [6] was 14 µM (active).
On to `CC(=O)Nc1ccc(S(N)(=O)=O)cc1`, for which the molecule was called inactive in experiment [1], in experiment [2] and in experiment [3].
Consider `CCCCCCCCCC=CCC1CC(=O)OC1=O` (stereo not drawn), for which the molecule was called inactive in experiment [1], in experiment [2], in experiment [6], in experiment [3], in experiment [7] and in experiment [4]. Besides, in experiment [5], the molecule was classed as inactive.
For `c1cnc2c(c1)ccc1cccnc12`, the molecule was called inactive in experiment [1], in experiment [6], in experiment [3], in experiment [4] and in experiment [5]. The half-maximal activity concentration (AC50) in experiment [6] was 38.3 µM (active); in experiment [7] it was 41.8 µM (active).
Consider `Cc1ccccc1C(OCCN(C)C)c1ccccc1` (stereo not drawn), for which the molecule was called inactive in experiment [1], in experiment [2], in experiment [3] and in experiment [7].
For `CCN(CC)CC`, the molecule was classed as inactive in experiment [1], in experiment [2], in experiment [4] and in experiment [5].
Regarding `CCC1CO1` (stereo not drawn), the outcome in experiment [1], in experiment [6] and in experiment [5] was inactive.
For `CC(C)(C)c1ccc(O)c(O)c1`, the molecule was called inactive in experiment [1], in experiment [2], in experiment [6], in experiment [8], in experiment [3] and in experiment [7]. In addition, the result in experiment [4] and in experiment [5] was inactive.
